Values joined by “and” are separate entries in the source; they are usually repeats but may differ in a detail not shown here. Equal entries are not always repeated. The campaign covered roughly 5,500 compounds. About 2,000 (36%) were called active. Another 18% or so got no clear call; they are omitted. Rule as the data show it: active = normalized growth mostly below about 0.91 (no sharp cut-off); inconclusive = no clear call, values can overlap the other calls; inactive = mostly above about 0.92. The list shows a part of the results.
Assay: chemical genetic growth profiling, strain panel (AID 1159580);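 also: tested at 20 µM; growth read once vehicle control cultures reached saturation at 30 °C; 1 = growth at the plate median or of vehicle wells; lower values mean less growth of the strain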
Conditions: S. cerevisiae deletion strains, growth OD

Measured: normalized growth

CNC(Cc1c[nH]c2ccccc12)C(=O)O (stereo not drawn)
inactive: locus YAL013W, strain DEP1, hits give low values 0.988 | locus YAL021C, strain ccr4, hits give low values 0.972 | locus YAL026C, strain drs2, hits give low values 0.982 | locus YAL030W, strain snc1, hits give low values 0.974 | locus YBL061C, strain skt5, hits give low values 0.986 | locus YBR009C, strain hhf1, hits give low values 0.976 | locus YBR021W, strain FUR4, hits give low values 1 | locus YBR023C, strain chs3, hits give low values 0.994 | locus YBR171W, strain sec66, hits give low values 0.986 | locus YBR229C, strain ROT2, hits give low values 0.959 | locus YBR231C, strain swc5, hits give low values 1 | locus YBR279W, strain paf1, hits give low values 0.997 | locus YCL011C, strain gbp2, hits give low values 0.985 | locus YCL016C, strain dcc1, hits give low values 0.976 | locus YCL029C, strain bik1, hits give low values 0.996 | locus YCL061C, strain MRC1, hits give low values 0.983 | locus YCL069W, strain vba3, hits give low values 0.977 | locus YCR088W, strain abp1, hits give low values 0.991 | locus YDL005C, strain med2, hits give low values 0.975 | locus YDL035C, strain GPR1, hits give low values 0.931 | locus YDL040C, strain nat1, hits give low values 0.976 | locus YDL074C, strain BRE1, hits give low values 0.981 | locus YDL101C, strain DUN1, hits give low values 0.982 | locus YDL134C, strain PPH21, hits give low values 0.972 | locus YDL185W, strain tfp1, hits give low values 0.97 | locus YDL192W, strain arf1, hits give low values 0.986 | locus YDR001C, strain nth1, hits give low values 0.976 | locus YDR069C, strain doa4, hits give low values 0.991 | locus YDR101C, strain arx1, hits give low values 1.04 | locus YDR137W, strain rgp1, hits give low values 1.01 | locus YDR159W, strain sac3, hits give low values 0.986 | locus YDR162C, strain NBP2, hits give low values 0.994 | locus YDR195W, strain ref2 0.944 | locus YDR297W, strain sur2, hits give low values 0.99 | locus YDR318W, strain mcm21, hits give low values 0.973 | locus YDR334W, strain swr1, hits give low values 0.983 | locus YDR335W, strain msn5, hits give low values 0.987 | locus YDR388W, hits give low values 0.989 | locus YDR392W, strain spt3, hits give low values 0.963 | locus YDR502C, strain sam2, hits give low values 0.992 | locus YEL003W, strain gim4, hits give low values 1 | locus YEL037C, strain rad23, hits give low values 0.978 | locus YEL061C, strain CIN8 (second series), hits give low values 0.976 | locus YEL061C, strain CIN8, hits give low values 0.987 | locus YER015W, strain faa2, hits give low values 0.986 | locus YER016W, strain bim1, hits give low values 0.988 | locus YER110C, hits give low values 0.99 | locus YER111C, strain swi4, hits give low values 0.988 | locus YER155C, strain BEM2 (second series), hits give low values 0.996 | locus YER155C, strain BEM2, hits give low values 1 | locus YER167W, strain BCK2, hits give low values 1.01 | locus YFR010W, strain ubp6, hits give low values 0.988 | locus YGL078C, strain dbp3, hits give low values 0.996 | locus YGL086W, strain mad1, hits give low values 1.02 | locus YGL167C, strain pmr1, hits give low values 0.971 | locus YGL173C, strain kem1, hits give low values 0.996 | locus YGL227W, strain vid30, hits give low values 0.988 | locus YGL240W, strain doc1, hits give low values 1 | locus YGL248W, strain PDE1, hits give low values 0.972 | locus YGL253W, strain hxk2, hits give low values 0.995 | locus YGR135W, strain pre9, hits give low values 0.973 | locus YGR252W, strain gcn5, hits give low values 0.929 | locus YHR013C, strain ard1, hits give low values 0.978 | locus YHR027C, strain rpn1, hits give low values 0.982 | locus YHR030C, strain SLT2, hits give low values 1 and 0.971 | locus YHR079C, strain IRE1 (second series), hits give low values 0.991 | locus YHR079C, strain IRE1, hits give low values 0.97 | locus YHR094C, strain hxt1, hits give low values 0.979 | locus YHR129C, strain ARP1, hits give low values 0.996 | locus YHR142W, strain chs7, hits give low values 0.986 | locus YHR200W, strain rpn10, hits give low values 0.986 | locus YIL066C, strain RNR3, hits give low values 0.973 | locus YIL073C, strain SPO22, hits give low values 0.977 | locus YIL125W, strain kgd1, hits give low values 0.994 | locus YIR030C, strain dcg1, hits give low values 0.997 | locus YJL092W, strain hpr5, hits give low values 0.977 | locus YJL095W, strain BCK1 (second series), hits give low values 0.981 | locus YJL095W, strain BCK1, hits give low values 0.973 and 1.05 | locus YJL115W, strain asf1, hits give low values 0.971 | locus YJL129C, strain trk1, hits give low values 0.971 | locus YJL134W, strain LCB3, hits give low values 0.985 | locus YJL154C, strain vps35, hits give low values 0.986 | locus YJL164C, strain tpk1, hits give low values 0.968 | locus YJL166W, strain qcr8, hits give low values 0.99 | locus YJL168C, strain set2, hits give low values 0.992 | locus YJL187C, strain SWE1 (second series), hits give low values 0.971 | locus YJL187C, strain SWE1, hits give low values 0.99 | locus YJR043C, strain POL32, hits give low values 0.974

Reference: PubChem BioAssay AID1159580 (chemical genetic matrix, 2015)
